Some of the results follow. Calls of active or inactive are those of the source. Rule as the data show it: active = activation above about 4%; inactive = the rest.

This assay relates to Methionine sulfoxide reductase A (Bos taurus). In words: methionine sulfoxide reductase A activation – biochemical, absorbance, bovine, HTS, confirmation (AID 602270).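 Also: enzyme coupled to thioredoxin and thioredoxin reductase with NADPH; 0% = vehicle wells and 100% = reference activator wells.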 The note with it: purified bovine MsrA, absorbance read-out; at 10.6 µM; hits give high values.
Regarding `O=C(c1ccco1)N1CCN(Cc2cccc(C(F)(F)F)c2)CC1`, the activation is -0.28% (inactive).

As to `NC1=CC(=O)C(=O)c2cccnc21`, the activation is 5.78% (active).

In the case of `Cn1nnnc1SCC(=O)N1CCN(Cc2ccccc2)CC1`, the activation is -1.94% (inactive).

Regarding `O=C(CSc1n[nH]c(-c2cccs2)n1)N1CCCCC1`, the activation is -1.33% (inactive).

Regarding `COc1ccc2nc(N3CCCC(O)C3)c(C#N)cc2c1` (stereo not drawn), the activation was -2.45% (inactive).

Regarding `COc1ccc(C(=O)COC(=O)c2ccc([N+](=O)[O-])s2)cc1OC`, the activation is 2.35% (inactive).

Take `O=C(CCN1CCN(c2ccccc2)CC1)NNC(=S)Nc1ccccc1`: the activation was -0.61% (inactive).

On to `O=C(O)c1ccccc1NC(=O)c1ccccc1-c1ccccc1C(=O)O`, for which the activation is -3.02% (inactive).

The values above are taken from PubChem BioAssay AID602270 (The Scripps Research Institute Molecular Screening Center, 2012).
